Of roughly 7,900 targets only a part is listed; those with a hit were picked by preference. About 0.6% of all pairs of compound and target were hits.
Legend:
Experiment in all cases: log2 fold change, soluble protein after heating vs DMSO (PISA); higher = thermal stabilisation; K562 cells, 10 uM, 30 min; active = over 0.2 and 3.5 SD of the protein, either way, in both replicates (recomputed)
[1] = compound: C#Cc1cccc(Nc2ncnc3cc(OCCOC)c(OCCOC)cc23)c1 [erlotinib]
Method in brief: (§1)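 K562 cells at 2×10^6 cells/mL were treated with 10 μM compound for 30 min. Aliquots were heated for 3 min across 48°C-58°C, pooled, and extracted in PBS with 0.5% NP-40 at 4°C; soluble protein was the supernatant after 21,000xg for 90 min. Soluble protein was quantified by TMTpro 16plex LC-MS/MS with channel sums equalised, and reported as log2 fold change in thermal stability against DMSO controls, with values from duplicates.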

[2] = compound: C/C(=N\NC(=O)C1=CC(=CC=C1)S(=O)(=O)N2CCOCC2)/C3=C(C=CC(=C3)Cl)O
Method in brief: as §1

[3] = compound: C1=CC(=C(C=C1Cl)C2=NC3=NC=CN=C3C(=N2)NC4=CC=NC=C4)F
Method in brief: as §1

[4] = compound: C1=CC(=CC=C1C2=NC3=C(N2)C=C(C=C3)C(=O)N)OC4=CC=C(C=C4)Cl
Method in brief: as §1

[5] = compound: C1=CC2=C(C=CC(=C2)/C=C\3/C(=O)NC(=NCC4=CC=CS4)S3)N=C1
Method in brief: as §1

[6] = compound: C1=CC2=NC=CN=C2C=C1/C=C/3\C(=O)NC(=O)S3
Method in brief: as §1

[7] = compound: C1=CC=C(C=C1)C2=NC(=C(N2)C3=CC=NC=C3)C4=CC(=C(C=C4)Cl)O
Method in brief: as §1

[8] = compound: C1=CC=C2C(=C1)C3=NNC4=CC=CC(=C43)C2=O
Method in brief: as §1

[9] = compound: C1CCN(C1)C(=O)NC2=CC=CC(=C2)NC3=NC=C(C(=N3)NCCC4=CN=CN4)Br
Method in brief: as §1

[10] = compound: C1CN(CCC1(CC2=CC=C(C=C2)Cl)N)C3=NC=NC4=C3C=CN4
Method in brief: as §1

Measured: log2 fold change

NNT (UniProt Q13423)
UniProt Q13423, sequence (Q13423 whole entry, looked up): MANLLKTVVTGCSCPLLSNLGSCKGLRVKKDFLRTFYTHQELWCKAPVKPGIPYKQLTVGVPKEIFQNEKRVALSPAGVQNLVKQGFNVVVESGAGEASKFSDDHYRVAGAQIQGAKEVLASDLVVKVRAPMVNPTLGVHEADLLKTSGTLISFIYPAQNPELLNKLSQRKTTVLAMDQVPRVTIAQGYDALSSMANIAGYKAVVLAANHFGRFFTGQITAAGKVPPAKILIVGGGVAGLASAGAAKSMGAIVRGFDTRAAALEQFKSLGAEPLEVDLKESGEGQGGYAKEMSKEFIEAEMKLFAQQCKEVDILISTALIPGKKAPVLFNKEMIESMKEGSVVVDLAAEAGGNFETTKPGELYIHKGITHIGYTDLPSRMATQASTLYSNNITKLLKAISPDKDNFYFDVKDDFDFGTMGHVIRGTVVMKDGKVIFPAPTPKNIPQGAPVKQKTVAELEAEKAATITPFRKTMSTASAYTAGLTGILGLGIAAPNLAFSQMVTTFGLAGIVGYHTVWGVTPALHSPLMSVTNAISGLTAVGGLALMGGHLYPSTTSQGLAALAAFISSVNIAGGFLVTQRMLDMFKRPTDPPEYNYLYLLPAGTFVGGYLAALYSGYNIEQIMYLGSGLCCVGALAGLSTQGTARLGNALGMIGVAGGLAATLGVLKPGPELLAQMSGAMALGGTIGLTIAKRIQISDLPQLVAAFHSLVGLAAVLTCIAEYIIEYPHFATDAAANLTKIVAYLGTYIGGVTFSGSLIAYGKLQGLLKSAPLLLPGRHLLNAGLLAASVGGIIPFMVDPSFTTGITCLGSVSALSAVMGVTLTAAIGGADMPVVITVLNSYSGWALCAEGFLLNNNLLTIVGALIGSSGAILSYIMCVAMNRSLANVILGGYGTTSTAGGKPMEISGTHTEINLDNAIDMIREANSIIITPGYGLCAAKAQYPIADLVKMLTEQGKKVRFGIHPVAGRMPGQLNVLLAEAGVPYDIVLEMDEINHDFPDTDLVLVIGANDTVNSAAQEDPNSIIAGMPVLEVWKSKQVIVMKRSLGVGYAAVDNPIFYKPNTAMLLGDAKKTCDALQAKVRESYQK
inactive: [1] -0.008 | [2] 0.051 | [3] 0.089 | [4] -0.012 | [5] 0.044 | [6] 0.01 | [7] 0.005 | [8] -0.005 | [9] -0.001 | [10] 0.043

NUMB (UniProt P49757)
inactive: [1] 0.016 | [2] -0.012 | [3] -0.048 | [4] 0.018 | [5] -0.001 | [6] 0.044 | [7] -0.004 | [8] -0.009 | [9] -0.087 | [10] 0.021

NUDT1 (UniProt P36639)
inactive: [1] 0.164 | [2] -0.018 | [3] 0.135 | [4] -0.068 | [5] 0 | [6] -0.032 | [7] 0.055 | [8] 0.187 | [9] -0.009
active: [10] 1.01

NRDC isoform 2 (UniProt O43847)
inactive: [1] -0.016 | [2] 0.081 | [3] 0.012 | [4] -0.024 | [5] 0.021 | [6] 0.024 | [7] 0.027 | [8] 0.057 | [9] -0.046 | [10] 0.049

NUP85 (UniProt Q9BW27)
UniProt Q9BW27, sequence (Q9BW27 whole entry, looked up): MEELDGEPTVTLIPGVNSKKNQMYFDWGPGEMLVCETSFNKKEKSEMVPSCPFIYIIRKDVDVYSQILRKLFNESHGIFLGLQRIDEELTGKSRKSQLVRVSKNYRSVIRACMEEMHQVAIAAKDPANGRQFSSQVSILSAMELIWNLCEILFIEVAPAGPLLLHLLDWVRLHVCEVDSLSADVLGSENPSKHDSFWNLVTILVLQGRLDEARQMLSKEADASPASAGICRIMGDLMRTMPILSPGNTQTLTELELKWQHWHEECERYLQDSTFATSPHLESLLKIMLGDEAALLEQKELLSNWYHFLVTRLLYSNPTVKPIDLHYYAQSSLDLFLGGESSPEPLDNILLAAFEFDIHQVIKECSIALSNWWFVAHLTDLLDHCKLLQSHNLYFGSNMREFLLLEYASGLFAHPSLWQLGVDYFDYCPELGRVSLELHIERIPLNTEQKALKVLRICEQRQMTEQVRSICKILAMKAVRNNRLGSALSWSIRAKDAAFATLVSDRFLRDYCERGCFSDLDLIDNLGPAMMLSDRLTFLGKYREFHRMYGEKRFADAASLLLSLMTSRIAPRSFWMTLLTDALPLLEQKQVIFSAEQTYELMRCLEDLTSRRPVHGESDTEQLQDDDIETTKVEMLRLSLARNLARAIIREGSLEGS
inactive: [1] 0.046 | [2] 0.08 | [3] 0.037 | [4] 0.036 | [5] 0 | [6] 0.028 | [7] -0.012 | [8] -0.066 | [9] -0.051 | [10] 0.008

NFE2 (UniProt Q16621)
inactive: [1] 0.009 | [2] 0.005 | [3] -0.025 | [4] -0.001 | [5] -0.002 | [6] 0.158 | [7] -0.012 | [8] -0.009 | [9] -0.02 | [10] -0.019

MRPS35 (UniProt P82673)
inactive: [1] -0.068 | [2] -0.028 | [3] -0.048 | [4] 0.14 | [5] 0.003 | [6] -0.043 | [7] 0.022 | [8] 0.096 | [9] 0.042 | [10] -0.08

MRPS18B (UniProt Q9Y676)
inactive: [1] 0.026 | [2] 0.101 | [3] -0.051 | [4] 0.124 | [5] 0.03 | [6] 0.034 | [7] 0.027 | [8] 0.119 | [9] 0.079 | [10] -0.119

MRPS17 (UniProt Q9Y2R5)
inactive: [1] -0.034 | [2] -0.019 | [3] -0.125 | [4] 0.142 | [5] -0.062 | [6] 0 | [7] 0.042 | [8] 0.088 | [9] -0.014 | [10] -0.126

OTULIN (UniProt Q96BN8)
inactive: [1] -0.023 | [2] 0.054 | [3] 0.091 | [4] -0.143 | [5] 0.066 | [6] 0.06 | [7] -0.027 | [8] 0.039 | [9] -0.042 | [10] -0.086

MT-ATP6 (UniProt P00846)
inactive: [1] 0.207 | [2] 0.146 | [3] -0.042 | [4] -0.07 | [5] -0.078 | [6] -0.391 | [7] -0.048 | [8] -0.017 | [9] -0.073 | [10] -0.042

MINK1 (UniProt Q8N4C8)
inactive: [1] -0.05 | [2] 0.053 | [3] -0.071 | [4] 0.036 | [5] -0.045 | [6] 0.001 | [7] -0.064 | [8] -0.203 | [9] -0.003 | [10] -0.008

MLX (UniProt Q9UH92)
UniProt Q9UH92, sequence (Q9UH92 whole entry, looked up): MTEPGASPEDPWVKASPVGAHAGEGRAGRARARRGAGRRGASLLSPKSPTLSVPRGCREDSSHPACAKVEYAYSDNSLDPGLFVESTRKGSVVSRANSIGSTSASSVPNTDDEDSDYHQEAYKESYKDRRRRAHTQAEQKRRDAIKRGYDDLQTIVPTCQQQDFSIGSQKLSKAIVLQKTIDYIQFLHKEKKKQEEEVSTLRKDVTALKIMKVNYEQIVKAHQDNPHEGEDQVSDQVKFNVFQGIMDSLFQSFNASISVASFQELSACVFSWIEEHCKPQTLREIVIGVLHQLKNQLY
inactive: [1] 0.038 | [2] 0.135 | [3] -0.057 | [4] 0.062 | [5] 0.032 | [6] -0.094 | [7] -0.041 | [8] -0.076 | [9] -0.012 | [10] -0.143

MTMR14 (UniProt Q8NCE2)
inactive: [1] -0.019 | [2] 0.009 | [3] 0.047 | [4] 0.037 | [5] 0.002 | [6] 0.009 | [7] -0.038 | [8] -0.05 | [9] -0.05 | [10] 0.028

MRPS31 (UniProt Q92665)
inactive: [1] 0.003 | [2] 0.001 | [3] -0.032 | [4] 0.105 | [5] -0.004 | [6] 0.023 | [7] 0.048 | [8] 0.064 | [9] 0.003 | [10] -0.066

NUP107 (UniProt P57740)
UniProt P57740, sequence (P57740 whole entry, looked up): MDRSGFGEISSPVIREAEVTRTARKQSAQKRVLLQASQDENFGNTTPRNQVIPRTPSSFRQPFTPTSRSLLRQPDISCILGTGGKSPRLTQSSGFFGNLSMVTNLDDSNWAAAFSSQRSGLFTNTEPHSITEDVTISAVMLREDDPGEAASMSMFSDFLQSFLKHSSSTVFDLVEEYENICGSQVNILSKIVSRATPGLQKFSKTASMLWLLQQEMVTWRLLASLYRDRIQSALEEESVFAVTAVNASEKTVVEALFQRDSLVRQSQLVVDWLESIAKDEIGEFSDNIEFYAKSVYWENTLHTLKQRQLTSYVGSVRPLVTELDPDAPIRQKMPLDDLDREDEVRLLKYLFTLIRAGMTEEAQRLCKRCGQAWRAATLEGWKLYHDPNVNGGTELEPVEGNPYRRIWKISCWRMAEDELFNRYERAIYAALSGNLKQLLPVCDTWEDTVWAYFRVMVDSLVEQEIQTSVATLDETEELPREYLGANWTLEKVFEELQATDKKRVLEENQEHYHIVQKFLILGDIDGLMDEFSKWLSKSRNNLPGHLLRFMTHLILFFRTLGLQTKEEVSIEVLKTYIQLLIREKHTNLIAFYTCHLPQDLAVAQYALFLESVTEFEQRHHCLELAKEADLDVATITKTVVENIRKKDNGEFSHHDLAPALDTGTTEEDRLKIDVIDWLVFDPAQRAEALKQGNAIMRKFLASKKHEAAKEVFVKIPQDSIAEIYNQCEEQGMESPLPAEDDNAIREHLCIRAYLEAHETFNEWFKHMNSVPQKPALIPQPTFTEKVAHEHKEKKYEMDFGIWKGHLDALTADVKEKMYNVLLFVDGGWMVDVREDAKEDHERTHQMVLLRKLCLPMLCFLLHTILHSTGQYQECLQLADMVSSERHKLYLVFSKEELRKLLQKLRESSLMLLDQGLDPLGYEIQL
inactive: [1] -0.05 | [2] 0.004 | [3] -0.128 | [4] 0.063 | [5] 0.04 | [6] 0.065 | [7] -0.037 | [8] -0.192 | [9] -0.145 | [10] -0.005

OXA1L (UniProt Q15070)
inactive: [1] -0.014 | [2] 0.029 | [3] -0.005 | [4] 0.012 | [5] 0.01 | [6] 0.021 | [7] 0.006 | [8] -0.029 | [9] 0.012 | [10] 0.043

NEDD4L (UniProt Q96PU5)
inactive: [1] 0.014 | [2] 0.078 | [3] -0.078 | [4] 0.005 | [5] 0.016 | [6] 0.035 | [7] 0.146 | [8] 0.019 | [9] -0.026 | [10] -0.076

NUCKS1 (UniProt Q9H1E3)
UniProt Q9H1E3, sequence (Q9H1E3 whole entry, looked up): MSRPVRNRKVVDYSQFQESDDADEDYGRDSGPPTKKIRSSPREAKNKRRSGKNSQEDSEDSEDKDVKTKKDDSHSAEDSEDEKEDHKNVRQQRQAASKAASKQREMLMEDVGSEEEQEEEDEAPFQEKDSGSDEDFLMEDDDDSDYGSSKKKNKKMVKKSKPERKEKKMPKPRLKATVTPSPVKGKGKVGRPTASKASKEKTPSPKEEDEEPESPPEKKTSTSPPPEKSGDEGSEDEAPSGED
inactive: [1] 0.045 | [2] -0.098 | [3] -0.002 | [4] -0.029 | [5] -0.052 | [6] 0 | [7] -0.089 | [8] 0.033 | [9] 0.067 | [10] -0.002

MORC3 (UniProt Q14149)
inactive: [1] 0.022 | [2] 0.084 | [3] 0.171 | [4] 0.035 | [5] -0.024 | [6] 0.068 | [7] 0.012 | [8] 0.014 | [9] -0.026 | [10] -0.162

NOP56 (UniProt O00567)
UniProt O00567, sequence (O00567 whole entry, looked up): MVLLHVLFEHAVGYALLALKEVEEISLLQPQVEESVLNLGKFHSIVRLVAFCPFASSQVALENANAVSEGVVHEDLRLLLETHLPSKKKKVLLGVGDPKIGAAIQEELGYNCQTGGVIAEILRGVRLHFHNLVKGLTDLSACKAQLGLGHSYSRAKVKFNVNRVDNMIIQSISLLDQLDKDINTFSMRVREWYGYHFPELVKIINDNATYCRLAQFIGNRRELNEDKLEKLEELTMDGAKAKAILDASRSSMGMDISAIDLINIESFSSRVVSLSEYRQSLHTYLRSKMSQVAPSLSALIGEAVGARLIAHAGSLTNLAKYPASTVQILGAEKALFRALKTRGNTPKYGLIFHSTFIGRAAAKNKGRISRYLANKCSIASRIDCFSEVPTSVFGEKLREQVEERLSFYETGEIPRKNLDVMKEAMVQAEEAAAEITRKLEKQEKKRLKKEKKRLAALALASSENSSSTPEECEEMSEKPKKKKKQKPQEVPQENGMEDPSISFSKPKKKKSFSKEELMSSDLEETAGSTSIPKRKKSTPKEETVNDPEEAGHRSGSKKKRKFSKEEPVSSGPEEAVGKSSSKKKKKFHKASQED
active: [3] -0.676
inactive: [1] -0.093 | [2] -0.012 | [4] 0.087 | [5] -0.232 | [6] 0.045 | [7] -0.164 | [8] -0.109 | [9] -0.111 | [10] -0.15

MKRN2 (UniProt Q9H000)
UniProt Q9H000, sequence (Q9H000 whole entry, looked up): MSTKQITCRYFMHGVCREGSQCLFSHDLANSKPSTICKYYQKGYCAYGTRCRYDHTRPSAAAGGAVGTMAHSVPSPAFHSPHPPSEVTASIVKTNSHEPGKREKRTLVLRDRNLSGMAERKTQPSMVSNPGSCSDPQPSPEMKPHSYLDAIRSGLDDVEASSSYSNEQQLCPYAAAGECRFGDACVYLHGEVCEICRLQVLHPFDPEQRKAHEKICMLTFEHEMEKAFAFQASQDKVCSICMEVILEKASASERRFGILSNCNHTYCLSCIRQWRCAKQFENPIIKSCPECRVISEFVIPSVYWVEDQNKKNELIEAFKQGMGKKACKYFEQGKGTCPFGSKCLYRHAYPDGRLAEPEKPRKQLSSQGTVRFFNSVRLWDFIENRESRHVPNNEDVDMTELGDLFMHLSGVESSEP
inactive: [1] -0.038 | [2] 0.057 | [3] -0.16 | [4] 0.013 | [5] -0.058 | [6] 0.002 | [7] -0.011 | [8] -0.052 | [9] -0.085 | [10] 0.061

NDFIP1 (UniProt Q9BT67)
inactive: [1] -0.066 | [2] 0.07 | [3] -0.046 | [4] 0.077 | [5] -0.244 | [6] 0.046 | [7] 0.005 | [8] 0.122 | [9] -0.234 | [10] -0.168

NCOR1 (UniProt O75376)
inactive: [1] -0.057 | [2] 0.021 | [3] -0.034 | [4] 0.041 | [5] 0.08 | [6] 0.026 | [7] 0.044 | [8] -0.21 | [9] -0.055 | [10] -0.051

PACS1 (UniProt Q6VY07)
inactive: [1] 0.027 | [2] 0.036 | [3] -0.049 | [4] 0.01 | [5] 0.016 | [6] -0.077 | [7] -0.039 | [8] -0.084 | [9] -0.048 | [10] -0.063

MRPS22 (UniProt P82650)
inactive: [1] -0.052 | [2] 0.026 | [3] -0.021 | [4] 0.16 | [5] -0.082 | [6] 0 | [7] 0.026 | [8] 0.068 | [9] -0.028 | [10] -0.101

NME7 (UniProt Q9Y5B8)
inactive: [1] 0.166 | [2] 0.058 | [3] -0.052 | [4] -0.247 | [5] 0.127 | [6] -0.023 | [7] 0.06 | [8] 0.006 | [9] -0.039 | [10] -0.248

OGFR (UniProt Q9NZT2)
UniProt Q9NZT2, sequence (Q9NZT2 whole entry, looked up): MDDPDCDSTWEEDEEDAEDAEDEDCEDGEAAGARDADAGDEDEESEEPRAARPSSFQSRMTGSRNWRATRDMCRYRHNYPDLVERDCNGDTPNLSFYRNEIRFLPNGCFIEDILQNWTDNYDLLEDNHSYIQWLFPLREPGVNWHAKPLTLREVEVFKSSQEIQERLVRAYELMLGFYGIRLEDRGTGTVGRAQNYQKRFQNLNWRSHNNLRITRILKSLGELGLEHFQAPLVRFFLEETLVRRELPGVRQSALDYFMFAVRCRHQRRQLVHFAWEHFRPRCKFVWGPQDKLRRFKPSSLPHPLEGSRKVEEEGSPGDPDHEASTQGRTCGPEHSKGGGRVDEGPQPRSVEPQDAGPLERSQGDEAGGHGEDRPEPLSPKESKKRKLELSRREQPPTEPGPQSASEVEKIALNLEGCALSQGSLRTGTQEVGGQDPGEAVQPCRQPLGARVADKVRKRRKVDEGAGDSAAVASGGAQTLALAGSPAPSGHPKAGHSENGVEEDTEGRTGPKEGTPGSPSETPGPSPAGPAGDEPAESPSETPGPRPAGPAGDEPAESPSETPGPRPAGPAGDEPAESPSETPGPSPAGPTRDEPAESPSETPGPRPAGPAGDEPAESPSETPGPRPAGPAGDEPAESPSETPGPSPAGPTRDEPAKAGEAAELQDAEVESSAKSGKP
inactive: [1] 0.009 | [2] 0.207 | [3] -0.011 | [4] 0.107 | [5] 0.131 | [6] -0.157 | [7] 0.027 | [8] -0.085 | [9] 0.028 | [10] -0.132

MOV10 (UniProt Q9HCE1)
inactive: [1] -0.103 | [2] -0.062 | [3] -0.242 | [4] 0.026 | [5] -0.002 | [6] 0.049 | [7] -0.049 | [8] -0.054 | [9] 0.04 | [10] -0.158

MYH11 isoform 2 (UniProt P35749)
inactive: [1] 0.046 | [2] -0.081 | [3] 0.096 | [4] 0.02 | [5] 0.032 | [6] 0.018 | [7] -0.026 | [8] 0.036 | [9] -0.046 | [10] 0.028

Reference: the supplement of paper PMC10849652
